Results filed as inconclusive are left out. Entries that show only a call come without a potency. Activity calls are given as the source filed them. Calls come from the whole dose curve; as a rule, active = well fitted inhibition curve with a large enough effect; inconclusive = small, poorly fitted or top-dose-only effect; inactive = no such curve, though single readings can be large or run the other way.
Assay: BET inhibitor-based combinations targeting novel dependencies in MECOM-rearranged (r) AML: UCSD-AML1 cell line (AID 2202235); note: nearly all actives have a fitted effect of over 40% in size
Details: UCSD-AML1 AML cells viability, CellTiter-Glo, 48 h; series mostly up to 46 µM
Text: Ecotropic viral insertion site 1 (EVI1) is located on chromosome 3q26.2 as part of the MECOM (MDS and EVI1 complex) locus. Under normal hematopoiesis, EVI1 is a regulator of hematopoietic stem cell maintenance and self-renewal and EVI1 levels decrease as the cells differentiate. In approximately 5-10% of de novo acute myeloid leukemia (AML) EVI1 is aberrantly expressed, including Chromosomal inv(3)(q21;q26.2) or t(3;3)(q21;q26.2) alterations (MECOM-r) that account for about 50% of AML with EVI1 overexpression 31. AMLs with high levels of EVI1 have a poor prognosis and an overall survival time averaging between 10-14 months. EVI1 overexpression confers resistance in leukemia cells, highlighting the need to develop new targeted therapies for EVI1 overexpressing AMLs. Here, we performed an unbiased chemical drug screening by evaluating the single agent activity of a collection of 2,480 oncology-focused, approved and investigational drugs (NCATS Mechanism Interrogation Plates, MIPE v5.0) against a panel of seven AML cell lines. These included four MECOM-r cell-lines (AML-191, AML-194, UCSD-AML1 and HNT-34) and three non-MECOM-r AMLs (MV4-11, OCI-AML3 and SET-2). Exploiting the mechanistic redundancy built in the library, we identified target-level sensitivities in MECOM-r AML cells and relative activity as compared to other AML subtypes.
A collection of 2480 mechanistically annotated dugs (MIPE v5.0) was used to screen four 3q26.2 rearranged AML cell lines and three non-3q26.2 rearranged AML cell lines. This library purposely exploits redundancy by including multiple inhibitors of key onco-targets, while simultaneously encompassing mechanistic diversity, targeting more than 800 distinct mechanisms of action. Briefly, cells were seeded in 5 uL of growth media using a Multidrop Combi dispenser into 1536 well white polystyrene tissue culture treated plates (Corning) at a density of 500cells/well. For each cell-line, for each of the 2480 drugs in MIPE v5.0 library, an 11-point dose curve was generated via a 1536 pin-tool. Plates were incubated for 48 hr at standard incubator conditions, covered by a stainless steel gasketed lid to prevent evaporation. Cell viability was determined by luminescence based, Cell Titer Glo assay (Promega). In detail, 3 uL of Cell Titer Glo were added to each well and plates were incubated at room temperature for 15 min with a stainless-steel lid in place. Luminescence readings were taken using a Viewlux (PerkinElmer) with a 2 s exposure time per plate. Compound dose-response curves were normalized to DMSO and empty well controls on each plate. Quantitative drug activity data from dose-response curves was determined utilizing area Under the Curve (AUC) and Z-transformed AUC (Z-AUC, a mean-centering transformation applied to each individual cell-line screened).
Potency is the fitted concentration of half-maximal effect.

Q: Which Potency does the source give for `O=C(O)CNC(=O)c1ncc(-c2cccc(Cl)c2)cc1O` here?
A: The Potency was “inactive”.

Q: With `CON(C)C(=O)N1N=C(c2cc(F)ccc2F)S[C@@]1(CCCN)c1ccccc1` as the compound, how does the Potency read?
A: Its Potency is 0.0105 µM (active).

Q: For `C=CCNC1=C2CC(C)CC(OC)C(O)C(C)/C=C(\C)C(OC(N)=O)C(OC)/C=C/C=C(\C)C(=O)NC(=CC1=O)C2=O` (stereo not given), which Potency is on record?
A: Its Potency is 1.32 µM (active).

Q: With `C/C=C/C/C=C/CCC(=O)[C@H]1O[C@H]1C(N)=O` as the compound, how does the Potency read?
A: Its Potency is 20.9 µM (active).

Q: Which Potency does the source give for `CCc1cc(/C(C)=N/OCc2ccc(C3CCCCC3)c(C(F)(F)F)c2)ccc1CN1CC(C(=O)O)C1` here?
A: Its Potency is “inactive”.

Q: With `Nc1ncccc1-c1nc2ccc(-c3ccccc3)nc2n1-c1ccc(C2(N)CCC2)cc1` as the compound, how does the Potency read?
A: The Potency was 16.6 µM (active).

Q: Which Potency does the source give for `Nc1n[n+]([O-])c2ccccc2[n+]1[O-]` here?
A: Its Potency is “inactive”.

Q: For `N[C@@H]1CN(c2c(F)cc3c(=O)c(C(=O)O)cn([C@@H]4C[C@@H]4F)c3c2Cl)CC12CC2`, which Potency is on record?
A: The Potency was “inactive”.

Q: With `CN(CCOc1ccc(C[C@H](Nc2ccccc2C(=O)c2ccccc2)C(=O)O)cc1)c1ccccn1` as the compound, how does the Potency read?
A: The Potency was “inactive”.

Q: With `COc1ccccc1C(=O)Nc1cc2c(cc1N1CCNC[C@H]1C)n(C)c(=O)n2C` as the compound, how does the Potency read?
A: The Potency was “inactive”.

Q: With `CCOc1ccc(-n2c([C@@H](C)N(Cc3cccnc3)C(=O)Cc3ccc(F)c(C(F)(F)F)c3)nc3ncccc3c2=O)cc1` as the compound, how does the Potency read?
A: Its Potency is “inactive”.

Q: Which Potency does the source give for `O=C(CCc1ccc(O)cc1)c1c(O)cc(O)cc1O[C@@H]1O[C@H](CO)[C@@H](O)[C@H](O)[C@H]1O` here?
A: The Potency was “inactive”.

Q: With `O=C(CO)N1CCC(c2[nH]nc(-c3ccc(Cl)cc3)c2-c2ccncn2)CC1` as the compound, how does the Potency read?
A: Its Potency is “inactive”.

Q: Which Potency does the source give for `NC(=O)c1nc(F)c[nH]c1=O` here?
A: The Potency was “inactive”.

Q: With `O=C(Nc1cnccc1Cl)N1CCN(Cc2ccc3c(c2)OC(F)(F)O3)CC1` as the compound, how does the Potency read?
A: The Potency was “inactive”.

Q: Which Potency does the source give for `Nc1nc(Nc2ccc3c(c2)CC[C@@H](N2CCCC2)CC3)nn1-c1cc2c(nn1)-c1ccccc1CCC2` here?
A: The Potency was 18.6 µM (active).

Q: For `CC(=O)NCCCS(=O)(=O)O`, which Potency is on record?
A: The Potency was “inactive”.

Q: Which Potency does the source give for `C=C1C(=O)OC2/C=C(/C)CC/C=C(/C)CCC12` (stereo not given) here?
A: Its Potency is 26.3 µM (active).

Q: For `C=C1C[C@H]2C=Nc3cc(OCCCOc4cc5c(cc4OC)C(=O)N4CC(=C)C[C@H]4C=N5)c(OC)cc3C(=O)N2C1`, which Potency is on record?
A: Its Potency is “inactive”.

Q: For `COc1ccc2[nH]c3c(c2c1)CCN[C@]31CS[C@@H]2c3c(OC(C)=O)c(C)c4c(c3[C@H](COC1=O)N1[C@@H]2[C@H]2c3c(cc(C)c(OC)c3O)C[C@@H]([C@@H]1O)N2C)OCO4`, which Potency is on record?
A: The Potency was 0.0038 µM (active).

Q: For `C[C@H]1CN(C2COC2)CCN1c1ccc(Nc2cc(-c3ccnc(N4CCn5c(cc6c5CC(C)(C)C6)C4=O)c3CO)cn(C)c2=O)nc1`, which Potency is on record?
A: The Potency was “inactive”.

Q: For `N#Cc1cccnc1N1CCN(C(=O)c2cccc(Cc3n[nH]c(=O)c4ccccc34)c2)CC1`, which Potency is on record?
A: The Potency was 0.0833 µM (active).

Q: With `CN1C(=O)[C@@H](NC(=O)c2cc(Cc3ccccc3)on2)COc2ccccc21` as the compound, how does the Potency read?
A: The Potency was “inactive”.

Q: For `Cc1cc(OCCCc2c3n(c4c(-c5c(C)nn(C)c5C)c(Cl)ccc24)[C@H](C)CN(c2cn(C)c4ccc(C(=O)O)cc24)C3=O)cc(C)c1Cl`, which Potency is on record?
A: Its Potency is 20.9 µM (active).

Q: Which Potency does the source give for `CC[C@@H]1[C@H](F)C(=O)N[C@@H]1COc1nccc2cc(C(N)=O)c(OC)cc12` here?
A: Its Potency is 20.9 µM (active).

Q: For `CCC1CCCCN1C(=O)n1ncc(C(O)(c2ccccc2)c2ccccc2)n1` (stereo not given), which Potency is on record?
A: The Potency was 20.9 µM (active).

Q: For `Cc1ccc(C2=Nc3ccc(Cl)cc3OC2)cc1`, which Potency is on record?
A: The Potency was “inactive”.

Q: For `C[C@]1(C(=O)N(CCCC(=O)O)Cc2cccc(Cl)c2)CCN1C(=O)c1csc2ccccc12`, which Potency is on record?
A: The Potency was “inactive”.

Q: For `C[C@H]1[C@H](C)CC[C@]2(C(=O)O)CC[C@]3(C)C(=CC[C@@H]4[C@@]5(C)CC[C@H](O)C(C)(C)[C@@H]5CC[C@]43C)[C@H]12`, which Potency is on record?
A: Its Potency is “inactive”.

Q: Which Potency does the source give for `O=C1CC[C@H](N2Cc3c(OCc4ccc(CN5CCOCC5)cc4)cccc3C2=O)C(=O)N1` here?
A: The Potency was “inactive”.

Q: Which Potency does the source give for `c1ccc(CNCc2ccc(CN3CCCNCCNCCCNCC3)cc2)nc1` here?
A: Its Potency is “inactive”.

Q: With `NC(=O)c1cnc2[nH]ccc2c1NC1C2CC3C[C@H]1CC(O)(C3)C2` (stereo not given in full) as the compound, how does the Potency read?
A: The Potency was 0.833 µM (active).

Q: With `Nc1ccc(C(=O)c2cc3c(ccc4ccccc43)[nH]2)cc1` as the compound, how does the Potency read?
A: Its Potency is 2.7 µM (active).

Q: For `Cn1c(=O)c2c(ncn2CC2OCCO2)n(C)c1=O`, which Potency is on record?
A: The Potency was “inactive”.

Q: Which Potency does the source give for `COC(=O)N[C@@H](C)CNc1nccc(-c2cn(C(C)C)nc2-c2cc(Cl)cc(NS(C)(=O)=O)c2F)n1` here?
A: The Potency was 2.63 µM (active).

Q: Which Potency does the source give for `COc1cc2c(Oc3ccc4[nH]c(C)cc4c3F)ccnc2cc1OCC1(N)CC1` here?
A: Its Potency is 9.34 µM (active).

Q: Which Potency does the source give for `CCN(C(=O)c1ccccc1OC)c1cc2c(cc1N1CCNC[C@H]1C)n(C)c(=O)n2C` here?
A: The Potency was “inactive”.

Q: With `NS(=O)(=O)c1ccc(NC(=S)N2CCN(C/C=C/c3ccccc3)CC2)cc1` as the compound, how does the Potency read?
A: Its Potency is “inactive”.

Q: Which Potency does the source give for `N#Cc1c(N(CC(=O)O)CC(=O)O)sc(C(=O)O)c1CC(=O)O` here?
A: Its Potency is “inactive”.

Q: With `C#CCN(C)CC1=Cc2ccccc2Oc2ccccc21` as the compound, how does the Potency read?
A: Its Potency is “inactive”.
